Hit rate of the full screen: of about 16,000 compounds, about 4,000 (25%) were called active. About 26% were inconclusive and are not listed. Only a sample is shown. Unmarked numbers belong to inactive results. The call rests on the fitted dose curve; in most records, active means well fitted curve in the direction sought with a large enough effect; inconclusive means small, poorly fitted or top-dose-only effect, or effect the other way; inactive means no such curve, though single readings can be large or run the other way. Peptide text beside a SMILES is read from it.
On the % scale 0 is the no-effect control and ±100 the full control effect.

Sequence of Cytochrome P450 2C9 (Homo sapiens) (P11712 whole entry, looked up): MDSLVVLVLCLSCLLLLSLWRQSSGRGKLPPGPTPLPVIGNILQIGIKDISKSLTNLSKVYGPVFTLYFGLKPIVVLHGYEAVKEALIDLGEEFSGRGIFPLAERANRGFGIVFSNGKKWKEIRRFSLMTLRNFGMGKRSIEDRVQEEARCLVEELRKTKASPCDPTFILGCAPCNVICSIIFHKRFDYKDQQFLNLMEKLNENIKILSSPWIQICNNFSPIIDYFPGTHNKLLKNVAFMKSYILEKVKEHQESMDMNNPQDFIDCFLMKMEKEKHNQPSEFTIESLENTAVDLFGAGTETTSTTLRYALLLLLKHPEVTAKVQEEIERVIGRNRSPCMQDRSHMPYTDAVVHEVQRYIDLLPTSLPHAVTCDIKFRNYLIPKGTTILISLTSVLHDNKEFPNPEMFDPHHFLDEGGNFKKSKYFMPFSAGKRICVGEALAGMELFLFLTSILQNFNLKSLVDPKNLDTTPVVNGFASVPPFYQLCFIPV

The test has as its target Cytochrome P450 2C9 (Homo sapiens) (UniProt P11712). As to the kind of experiment: Cytochrome panel assay with activity outcomes. The following applies: recombinant CYP, pro-luciferin dealkylation, luminescence, p450-cyp2c9; series mostly up to 57.1 µM.
As for `COc1ccccc1CN1CCCC2(CCN(C(=O)c3ccco3)CC2)C1`, the AC50 – broadly, the concentration at which the activity in the assay is half-maximal – is “inactive”.

Take `O=C(CN1CCN(Cc2ccccc2)CC1)N1CCCc2c1c(=O)oc1ccc(O)cc21`: the half-maximal activity concentration (AC50) is 20 µM (active). The same measure, in the same setting: next, `Cc1ccc(C(=O)NCCNc2ccc(Cl)cc2[N+](=O)[O-])o1`: 10 µM (active); `COc1ccccc1C(c1nnnn1C(C)(C)C)N1CCN(Cc2ccncc2)CC1` (stereo unspecified): 0.631 µM (active). With `Cc1ccccc1N1CCN(C(=O)c2ccccc2NC(=O)/C=C\C(=O)O)CC1`, the concentration at half-maximal activity (AC50) was 14.1 µM (active). Still for that read-out and setting: the value for `COc1ccccc1N1CCN(CCCCN2C(=O)c3ccccc3C2=O)CC1` was “inactive”.

For the compound `COC(=O)N1CCC2(CCCN(C(=O)Nc3ccc(OC)cc3)C2)CC1`, the AC50 entry was “inactive”. Consider `O=C(O)CSCNC(=O)CC12CC3CC(CC(C3)C1)C2`, for which the AC50 entry is “inactive”. In the case of `CC1CSc2nc3sc4c(c3c(=O)n21)CCCC4` (stereo unspecified), the AC50 is 14.1 µM (active). `CCCCCCCCCCCCCCC[C@@H](O)[C@@H](N)CO`: the AC50 entry is “inactive”. Regarding `COc1ccccc1NC(=O)C1=C(C)Nc2nc(-c3ccc(N(C)C)cc3)nn2C1c1ccncc1` (stereo unspecified), the concentration at half-maximal activity (AC50) was 8.91 µM (active). In the case of `O=c1c(-c2cccc(Cl)c2)nc2cncnc2n1Cc1ccccc1`, the AC50 is 1.26 µM (active).

For the compound `C[C@H](N)C(=O)O`, the AC50 entry is “inactive”. For the compound `CN1CCN(c2ncncc2-c2ccoc2)CC1`, the activity, negative = inhibition was 17.1% [at 2.29 µM]. Take `CCN(CC)S(=O)(=O)c1cc(C(=O)Nc2ccccc2C(=O)O)ccc1OC`: the half-maximal activity concentration (AC50) was 2.24 µM (active). Turning to `Cc1cc(OCc2nc(N)nc(N)c2-c2ccc(Cl)c(Cl)c2)ccc1[N+](=O)[O-]`, the AC50 is 1.58 µM (active). Still for that read-out and setting: the value for `COCCSc1nnc(NC(=O)C(C)(C)C)s1` was “inactive”. With `COc1ccc(CCN(C(=O)C(F)(F)F)C(C(=O)NC2CCCC2)c2cccs2)cc1` (stereo unspecified), the AC50 is 3.16 µM (active). On to `O=c1ccc2cc(O)c(O)cc2o1`, for which the activity, negative = inhibition is -3.88% [at 25.6 µM]. With `COCCCNC(=O)C1CCC(=O)N1Cc1ccccc1Cl` (stereo unspecified), the half-maximal activity concentration (AC50) is 5.62 µM (active).

Consider `O=S(=O)(O)c1ccc(-c2nnc(-c3ccccn3)nc2-c2ccc(S(=O)(=O)O)o2)o1`, for which the activity, negative = inhibition is -9.22% [at 11.4 µM].

Regarding `CC(C)NC(=O)N1CC[C@@]2(CCCN(C(=O)c3cccn3C)C2)C1`, the AC50 entry was “inactive”. For `CN(C)Cc1cc(C(C)(C)C)ccc1-c1ccc(C(C)(C)C)cc1CN(C)C`, the activity, negative = inhibition is 12.6% [at 11.4 µM].

For the compound `COCCNC(=O)c1onc(CSc2ccccc2F)c1C(=O)O`, the AC50 was 15.8 µM (active). Same read-out and setting: next, `CCN(c1nc(N)c(C(=O)N=C(N)N)nc1Cl)C(C)C`: “inactive”. Regarding `O=C(O)c1nn(-c2ccccc2-c2n[nH]c(=O)[nH]c2=O)c(=O)[nH]c1=O`, the activity, negative = inhibition is -7.45% [at 11.4 µM]. For the compound `Clc1cccc(Cl)c1CSc1nnc(/C=C/c2ccccc2)o1`, the AC50 result was “inactive”. As to `CS(=O)(=O)Nc1cccc(-c2ccc3ncnc(N4CCNCC4)c3c2)c1`, the activity, negative = inhibition was -12.1% [at 2.29 µM]. For `c1ccc(CNc2nc(-c3ccoc3)nc3ccccc23)cc1`, the activity, negative = inhibition is -16.4% [at 2.29 µM]. On to `CCC(=O)c1ccc2c(c1)N(CCCN(C)C)c1ccccc1S2`, for which the AC50 result was “inactive”. Turning to `O=C(NNC(=S)NCc1ccco1)c1ccc(Cl)s1`, the AC50 was 4.47 µM (active). Consider `N#Cc1c(NC(=O)C(F)(F)F)sc2c3c(=O)c4ccccc4c(=O)c=3oc3ccccc3c12`, for which the concentration at half-maximal activity (AC50) was 0.0501 µM (active). On to `CN(CC[C@@H](Oc1ccc(-c2ccccc2)cc1)c1ccc(F)cc1)CC(=O)O`, for which the AC50 is 2.51 µM (active). Still for that read-out and setting: the value for `COc1cccc(Nc2ncc3nc(-c4cccs4)c(=O)n(CCC#N)c3n2)c1` was “inactive”. For the compound `C/C(CCC(=O)OC[C@@H]1O[C@H](C#Cc2ccccc2)C=C[C@@H]1Oc1ccc(C)cc1)=N/O[C@@H](C)CN1CCCCc2nc(C)c(C)cc21`, the activity, negative = inhibition was -2.52% [at 11.4 µM].

With `Cc1ccc(-c2nnc(C)c(N3CC(C)OC(C)C3)n2)cc1` (stereo unspecified), the concentration at half-maximal activity (AC50) is 17.8 µM (active). `O=C(O)[C@@H]1Cc2c([nH]c3ccccc23)[C@@H](CCCCO)N1`: the activity, negative = inhibition was -6.46% [at 11.4 µM].

`CCCCN(CCCC)CCCOC(=O)c1ccc(N)cc1`: the activity, negative = inhibition was -9.19% [at 25.6 µM].

Regarding `CC(CCc1ccccc1)NS(=O)(=O)c1ccccc1` (stereo unspecified), the AC50 is 3.98 µM (active). Turning to `CN1CCN(c2ncncc2-c2ccc(C(=O)N(C)C)cc2)CC1`, the activity, negative = inhibition is 16.3% [at 2.29 µM]. With `C[N+](C)(C)c1ncnc2c1ncn2[C@@H]1CCCCO1`, the activity, negative = inhibition is 8.84% [at 11.4 µM]. Same read-out and setting: next, `CC(C)(C)OC(=O)[C@H]([C@@H]1N[C@@H](C(=O)O)C(C)(C)S1)N1C(=O)c2ccccc2C1=O`: 19% [at 11.4 µM].

Take `CCCC(C(=O)OCCN(CC)CC)(c1ccccc1)c1ccccc1`: the AC50 entry is “inactive”.

For `CC(=O)Nc1ccc(NC(=O)c2ccccc2CC[N+](=O)[O-])cc1`, the AC50 entry was “inactive”.

As to `CCn1cc(C(=O)NCC(=O)OC)c2cc(OC)c(OC)cc2c1=O`, the AC50 entry is “inactive”. Turning to `COC(=O)N1CCC2(CC1)CN(c1ccccn1)C2`, the AC50 result is “inactive”. `Nc1ncnc2c1ncn2CCCCC(=O)O`: the activity, negative = inhibition was 9.41% [at 11.4 µM]. Regarding `Cc1cccc2sc(NC(=O)C3c4ccccc4Oc4ccccc43)nc12`, the AC50 was 1.26 µM (active). Consider `O=S(=O)(O)c1ccc2c(N=Nc3cccc4ccccc34)c(O)c(S(=O)(=O)O)cc2c1`, for which the activity, negative = inhibition was -3.82% [at 11.4 µM].

Turning to `CC(=O)N[C@@H](CC(=O)O)C(=O)N[C@@H](CCC(=O)O)C(=O)O` (Ac-Asp-Glu-OH), the AC50 result was “inactive”. On the same count and under the same terms, the value for `N#Cc1cccc(NC(=O)N2CCCC3(CCN(C(=O)c4cc(C(F)(F)F)cc(C(F)(F)F)c4)CC3)C2)c1` was “inactive”; that for `O=C(c1csnn1)N1CCC2(CC1)CN(c1ccncc1)C2` was 2.51 µM (active). With `O=C(c1cccc(F)c1)N1CCC2(CC1)CN(c1cccc(-c3ccccc3)c1)C2`, the AC50 entry is “inactive”. As to `c1cncc(CNc2nc(-c3ccoc3)nc3ccccc23)c1`, the activity, negative = inhibition was 0.547% [at 2.29 µM]. Consider `Cc1nnc(SCC(=O)N2CC(=O)Nc3ccccc32)n1Cc1ccccc1`, for which the AC50 result is “inactive”. For `CC(=O)OC[C@H]1O[C@@H](O/N=C(\C)CCN2CCCc3nc(C)c(C)cc32)[C@H](OC(C)=O)[C@@H](OC(C)=O)[C@H]1OC(C)=O`, the activity, negative = inhibition is 18.1% [at 11.4 µM]. With `CC1(C)O[C@H]2C[C@@H]3[C@H]4CCC5=CC(=O)CC[C@@]5(C)[C@]4(F)[C@@H](O)C[C@@]3(C)[C@@]2(C(=O)CCl)O1`, the AC50 entry is “inactive”.

With `CCOc1cc(/C=C2\C(=O)N(Cc3ccc(C)cc3)C(C)=C2C(=O)OC)ccc1O`, the AC50 was 1.41 µM (active). With `COC(=O)c1c(NC(=O)C(C)(C)C)sc2c1C(C(=O)OC)CC2` (stereo unspecified), the AC50 is 20 µM (active). In the case of `COc1ccc2cc(CCNC(=O)C3CC3)c(=O)[nH]c2c1`, the AC50 entry is “inactive”. In the case of `O=C1CCC[C@@H](C(C(=O)OCc2ccccc2)C(=O)OCc2ccccc2)C1`, the half-maximal activity concentration (AC50) was 3.16 µM (active). As to `CCCN=C(N)NCCC[C@H](N)C(=O)O`, the concentration at half-maximal activity (AC50) is 3.98 µM (active). On the same count and under the same terms, the value for `CN(C)c1ncc2ncc(=O)n(C)c2n1` was “inactive”. Consider `COc1ccc2c(c1OC)C(=O)OC2Nc1ncccc1C` (stereo unspecified), for which the AC50 result was “inactive”. As for `CC(C/C=N/NC(=O)COc1cc(Cl)ccc1Cl)c1ccccc1` (stereo unspecified), the AC50 is 10 µM (active). Take `CCOC(=O)c1c(O)[nH]c(=O)c(CC)c1C`: the activity, negative = inhibition was 4.97% [at 11.4 µM]. Consider `NC(N)=NC(=O)c1nc(Cl)c(N)nc1N`, for which the AC50 result is “inactive”. As to `c1ccc(-c2ccc(N3CC[C@@]4(CCCNC4)C3)cc2)cc1`, the AC50 entry was “inactive”.

For `NCCC(=O)NCCc1cnc[nH]1`, the AC50 result is “inactive”. Consider `Cc1cc(N2CCN(C)CC2)nc2ccc(NC(=O)CCC(=O)NCc3ccco3)cc12`, for which the AC50 entry is “inactive”. Regarding `CC(C)CN1CC2(CCN(C(=O)c3cccc(F)c3)CC2)C1`, the AC50 entry was “inactive”. As for `COc1ccc2[nH]cc(CCNc3nc(-c4ccc(N(C)C)cc4)nc4ccccc34)c2c1`, the AC50 is 0.398 µM (active). As to `COc1cccc(-c2nccc(NCc3cccs3)n2)c1`, the activity, negative = inhibition was -26.6% [at 2.29 µM]. Consider `NC(=O)c1csc(-c2ccc(CO)o2)n1`, for which the activity, negative = inhibition was 6.84% [at 11.4 µM].

`CN(CCc1ccc(Cl)c(Cl)c1)C[C@@H](O)COc1ccc(NS(C)(=O)=O)cc1`: the half-maximal activity concentration (AC50) is 2.51 µM (active). On to `COc1ccc(-c2cn3c(C)c(C(=O)NCCN4CCOCC4)sc3n2)cc1`, for which the AC50 is 7.94 µM (active). For the compound `CC(C)Oc1cccc(C(=O)NC(=S)N2CCN(c3ccc(C(F)(F)F)cc3[N+](=O)[O-])CC2)c1`, the AC50 is 3.16 µM (active).

Consider `COc1cccc(-c2noc(-c3cccnc3)n2)c1`, for which the half-maximal activity concentration (AC50) is 15.8 µM (active). As to `CCCCOc1ccc(CC(=O)NO)cc1`, the activity, negative = inhibition was -15.6% [at 25.6 µM]. As to `COCC(=O)N1CCC2(CC1)CN(c1ccccn1)C2`, the AC50 entry was “inactive”.

With `CC(C)(C)c1cc2cccnc2n1Cc1ccccc1`, the AC50 entry is “inactive”. For the compound `COc1ccc2c(c1)CCC1C2CC[C@]2(C)[C@H](NCCCCCCN3C(=O)C=CC3=O)CC[C@@H]12` (stereo partly specified), the AC50 result was “inactive”. Regarding `Cc1ccc(S(=O)(=O)ON=C2CCN(S(=O)(=O)c3ccccc3)CC2)cc1`, the AC50 entry was “inactive”. For the compound `CN(C)c1ccc(-c2ccc3ncnc(N4CCNCC4)c3c2)cc1`, the activity, negative = inhibition was 6% [at 2.29 µM].

In the case of `CN(CCCNC(=O)c1ccc(/C=N/O)nc1)CCCN(C)Cc1ccccc1`, the AC50 entry was “inactive”. In the case of `O=S(=O)(Nc1nc(-c2sccc2Cl)cs1)c1cc(Cl)ccc1Cl`, the half-maximal activity concentration (AC50) was 0.631 µM (active). As to `COc1ccccc1C1(CC(=O)Nc2nccs2)CCOC(C(C)C)C1` (stereo unspecified), the AC50 was 10 µM (active). On to `c1ccc(-c2ccc(C3=Nn4c(Cn5nnc6ccccc65)nnc4SC3)cc2)cc1`, for which the AC50 is 12.6 µM (active). Turning to `CCCCCC1=C2CNC(CCC)(C(=O)OC)C=C2C(C)C1=O` (stereo unspecified), the concentration at half-maximal activity (AC50) was 10 µM (active). For the compound `OCCn1cnc2c(SCc3ccccc3)ncnc21`, the activity, negative = inhibition is 12.5% [at 11.4 µM]. As to `COc1ccccc1CNC(=O)C/C(C)=N/NC(=O)Cc1ccccc1`, the AC50 result is “inactive”.

Values taken from PubChem BioAssay AID1851 (National Center for Advancing Translational Sciences (NCATS), 2009).
